The campaign covered roughly 190,000 compounds. About 140 (0.074%) were called active. Shown is part of a subset that was picked to be rich in actives. A number with no mark means an inactive call. Rule as the data show it: active = inhibition above about 40%.

In this experiment the target is Bcl-2-like protein 10 (Homo sapiens) (UniProt Q9HD36). The experiment can be described thus: Bcl-B and Bim peptide interaction disruptors – biochemical, multiplexed, human Bcl-2 family, primary screen (AID 951).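 Also: 0% = tracer peptide without compound and 100% = reference inhibitor peptide.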 The conditions noted are these: bead-based flow cytometry, Bim peptide-Bcl-B binding; at 10 µM; hits give high values. For orientation: Flow cytometry measures light scatter and fluorescence of single cells or particles in a stream.
Bcl-2-like protein 10 (Homo sapiens), sequence (Q9HD36 whole entry, looked up): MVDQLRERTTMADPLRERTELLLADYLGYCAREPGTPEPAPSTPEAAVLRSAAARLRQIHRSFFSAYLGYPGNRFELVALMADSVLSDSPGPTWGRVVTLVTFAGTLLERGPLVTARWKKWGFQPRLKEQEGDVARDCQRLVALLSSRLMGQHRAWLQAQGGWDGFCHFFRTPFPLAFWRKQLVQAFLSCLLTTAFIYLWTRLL
For the compound `OCCNCCOc1ccc(Cl)c(Cl)c1`, the inhibition was -5%.
The value for `COc1ccc(-c2nn(-c3ccccc3)cc2/C=C\C(=O)N2CCOCC2)cc1[N+](=O)[O-]` was -1%; that for `CC(OC(=O)CNS(=O)(=O)/C=C/c1ccccc1)C(=O)Nc1ccc(S(=O)(=O)N2CCCC2)cc1` (centres undefined) was -8%.
For `CC1(C)CC(N(Cc2ccccc2)C(=O)Cc2ccccc2)CCO1` (centres undefined), the inhibition was -3%.
As to `O=C(CP(=O)(c1ccccc1)c1ccccc1)N1CCOCC1`, the inhibition was -6%.
As for `CC1CCc2sc(C(=O)N/N=C/C3CCCCC3)cc2C1` (centres undefined), the inhibition is -6%.
On to `N#CCSc1nn(-c2ccc(F)cc2)c(=S)s1`, for which the inhibition is -7%.
With `Cc1ccccc1NC(=O)CSC1=NCCN1`, the inhibition was -6%.
The value for `CSCc1cc(N(C)C)nc(SCc2ccc(Cl)cc2Cl)n1` was 69% (active); that for `Cc1cc(C)n(CC(=O)Nc2ccc([N+](=O)[O-])cc2)n1` was 0%; that for `CN(C)C(=O)N1CCNCC1` was 0%.
With `NC(=O)Cn1nc([N+](=O)[O-])nc1Oc1ccc(Br)cc1`, the inhibition is -1%.
Regarding `CN(C)c1ccc(/C=N/N(Cc2ccccc2)c2ccccc2)cc1`, the inhibition is -3%.
The result for `CCN(CC)CCNC(=O)c1ccc(NS(=O)(=O)c2ccc3c(c2)OCCO3)cc1` reads 0%.
With `Cc1cccc(NC(=S)N(CCN(C)C)C(C)c2ccco2)c1` (centres undefined), the inhibition was 0%.
The result for `COc1ccc2c(c1)CC[C@@H]1[C@@H]2CC[C@]2(C)C(=O)CC[C@@H]12` reads -3%; that for `OCC1(Cc2ccccc2C(F)(F)F)CCN(Cc2cccc3cnccc23)CC1`, 0%.
The result for `NS(=O)(=O)c1ccc(NC(=S)Nc2ccc(Br)c(Cl)c2)cc1` reads -9%; that for `CSc1ccc(/C=N/N2CCN(Cc3ccccc3Cl)CC2)cc1`, -8%.
For `COc1ccc(N2CCN(C(=O)CNS(=O)(=O)c3ccc(C)c(C)c3)CC2)cc1`, the inhibition was -2%.
`CC(=O)Nc1cccc([N+](=O)[O-])c1`: the inhibition is -4%.
The result for `Cc1cccc(C(=O)N2CCC(c3nc4ccccc4s3)CC2)c1` reads -2%; that for `O=C(CSC1CC(=O)N(CCc2ccccc2)C1=O)Nc1ccc(Cl)cc1` (centres undefined), -5%.
The value for `Cc1ccc(NC(=O)O/N=C/c2cccc([N+](=O)[O-])c2)cc1` was 0%; that for `O=C(COC(=O)[C@H](Cc1ccccc1)NC(=O)c1cccs1)Nc1cc(F)ccc1F` was -14%.
For `COc1cc(NC(=O)c2ccc3c(c2)OCO3)ccc1NC(=O)c1cccs1`, the inhibition was 2%.
For `CCOc1ccc(NC(=O)CSc2nc3ccccc3c(=O)n2Cc2cccs2)cc1`, the inhibition was -7%.
The result for `O=C(COc1ccccc1[N+](=O)[O-])NC1CC1` reads -4%; that for `CS(=O)(=O)Nc1cccc(-c2cn3ccccc3n2)c1`, -2%; that for `O=C(CCc1ccccc1)Nc1ccc(NC(=O)C2CCCCC2)nc1`, 0%.
The result for `N#Cc1ccccc1NC(=O)COc1c(Br)cc(Br)c2cccnc12` reads -7%; that for `C=CCNC(=O)c1ccccc1NC(=O)c1ccc(Cl)c(S(=O)(=O)Nc2cccc(C)c2C)c1`, -5%.
The result for `COC(=O)c1onc(-c2c(OC)cc(OC)cc2OC)c1C(=O)OC` reads -1%; that for `CCOC(=O)C1(C)NC(c2ccco2)C2C(=O)N(c3ccccc3)C(=O)C21` (centres undefined), -1%; that for `COc1cccc(-c2ccc(C#N)c(SCC(=O)NCCc3ccc(Cl)cc3)n2)c1`, -12%.
Consider `CSCCC(NC(=O)COc1ccccc1)C(=O)Nc1ccc(C)cc1` (centres undefined), for which the inhibition was -6%.
Turning to `O=C1N(c2ccc(Cl)cc2)C(c2ccc(Cl)cc2)N2CCCN12` (centres undefined), the inhibition was -11%.
The result for `O=C(CC(NC(=O)c1ccccc1)c1ccccc1)Nc1ccc(F)c(F)c1` (centres undefined) reads -6%; that for `COc1ccc(C(=O)Nc2sc(C)c(C)c2CN2CCOCC2)cc1`, -7%.
The value for `CCOC(=O)C(C)Oc1cccc2c(=O)n(CC(=O)NCCc3ccc(OC)c(OC)c3)ccc12` (centres undefined) was -3%; that for `CCCN(CCC)c1c([N+](=O)[O-])c(=O)oc2ccccc12` was 32%; that for `CCCn1nc(C(=O)Nc2ccc3nc(C)sc3c2)c2ccccc2c1=O` was -7%.
Turning to `Cc1nc(CC(=O)NNS(=O)(=O)c2ccc(F)c(Cl)c2)cs1`, the inhibition was 1%.
On to `O=C(Nc1ccc2c(c1)CCC2)c1ccc(Br)s1`, for which the inhibition is 0%.
The value for `CCOC(=O)c1sc2nc(C)nc(Nc3ccc(OC)c(OC)c3)c2c1C` was 2%; that for `Cc1cc(Cl)c(S(=O)(=O)Nc2ccc3c(c2)OCCO3)cc1OCC(N)=O` was -2%; that for `C=CCn1c(SCC(N)=O)nnc1-c1cc2c(s1)CCC(CC)C2` (centres undefined) was -12%.
In the case of `CCn1cc(C(=O)NCCCN2CCCCCC2)c(=O)c2cc(S(=O)(=O)N3CCc4ccccc4C3)ccc21`, the inhibition is -12%.
Consider `Cc1c(C(=O)NC(=S)NCc2cccnc2)oc2ccccc12`, for which the inhibition is -9%.
With `Cc1ccc(/C=N/NC(=O)CNC(=O)COc2ccccc2)o1`, the inhibition was -7%.
The result for `CCc1nccn1S(=O)(=O)c1cccc([N+](=O)[O-])c1` reads -2%; that for `COCCN(Cc1nc(-c2ccc(C(F)(F)F)cc2)no1)C(C)C`, -5%; that for `Nc1nnnn1CC(=O)N/N=C/c1ccc(-c2cccc(Cl)c2)o1`, -4%.
The result for `CCOC(=O)c1c(-c2cccc(N)c2)cn2ccccc12` reads 17%; that for `Cn1c(SCC(=O)NC2CCCCC2)nnc1-c1ccc(N)cc1`, -4%; that for `O=C(CN1C(=O)NC2(CCCCCC2)C1=O)NCc1cccs1`, -1%.
For the compound `CCOc1ccc2nc(NC(=O)c3cc([N+](=O)[O-])ccc3N3CCOCC3)sc2c1`, the inhibition was -3%.
The result for `OC(COCc1ccco1)CN1CCN(c2ccccc2)CC1` (centres undefined) reads -4%; that for `Cc1ccc2nc(Nc3ncc4c(n3)CC(C)(C)CC4=O)nc(C)c2c1`, -1%; that for `CC(=O)NC(CC(=O)O)c1ccc(F)cc1` (centres undefined), -4%.
Regarding `CC(C)(C)c1ccc(/C=C2\SC(=O)N=C2N)cc1`, the inhibition is -3%.
As to `CC(C)(C)C(=O)NC(NC(=S)Nc1ccc(S(N)(=O)=O)cc1)C(Cl)(Cl)Cl` (centres undefined), the inhibition was 49% (active).
For the compound `COc1ccc(C2OCC3(CO2)SC(=O)NC3=O)cc1OC` (centres undefined), the inhibition is -1%.
As for `Cc1cc(N2CCOCC2)nc2ccc(NC(=S)N3CCN(Cc4ccccc4)CC3)cc12`, the inhibition was -4%.
As for `N=C1C(c2nc3ccccc3[nH]2)=C(O)CN1NC(=O)c1c[nH]c2ccccc12`, the inhibition was -2%.
The result for `CCN(CC)P(=O)(Nc1ccc(SC(F)F)cc1)c1ccc(N(C)C)cc1NC(=O)c1ccco1` (centres undefined) reads 1%; that for `O=C(COC(=O)Cc1ccc(Br)cc1)Nc1c(F)c(F)c(F)c(F)c1F`, -7%; that for `CCNC(=O)CC1C(=O)N(c2ccc(F)cc2)C(=O)N1Cc1cccs1` (centres undefined), -6%.
The value for `O=[N+]([O-])c1ccc(N/N=C2/CCCCC2c2ccccn2)c([N+](=O)[O-])c1` (centres undefined) was -11%; that for `O=C(O)c1ccc(NS(=O)(=O)c2ccc3c(c2)C(=O)c2cc(S(=O)(=O)Nc4ccc(C(=O)O)cc4)ccc2-3)cc1` was -6%; that for `O=C(C(Cl)Cl)N1CCN(c2ccccn2)CC1` was -1%.
The value for `C=CCc1ccccc1OCC(=O)N/N=C/c1ccccc1OCC` was -9%; that for `O=C(CC1SCCNC1=O)Nc1ccc(Cl)c(Cl)c1` (centres undefined) was -1%; that for `CCOc1cc(N2CCOCC2)c(OCC)cc1NC(=O)c1cc(C)nc2ccccc12` was -6%.
In the case of `O=C(Nc1ccc(F)cc1)C1CCN(C(=O)c2ccc([N+](=O)[O-])cc2)CC1`, the inhibition was 6%.
Regarding `Cc1ccc(C)c(NC(=O)CSc2nc3c(oc4ccccc43)c(=O)n2-c2ccccc2)c1`, the inhibition was -6%.
Take `Cc1cc(Cl)c(S(=O)(=O)NCC2CCCO2)cc1OCC(N)=O` (centres undefined): the inhibition was 80% (active).
Consider `C=CCn1c(CCNC(=O)c2ccccc2F)nnc1SCC(=O)Nc1ccc(OC)cc1`, for which the inhibition is 0%.
Turning to `CNC(=O)C(=O)N/N=C/c1ccccn1`, the inhibition was 2%.
On to `CC(C)C(=O)NCc1cc(-c2ccc(Cl)cc2)no1`, for which the inhibition was 5%.
Regarding `CC(=O)c1c(N2CCN(c3ccc(F)cc3)CC2)nc(=S)n(-c2ccccc2)c1C`, the inhibition is -11%.
The result for `Fc1ccccc1N=C1Nc2cccc3cccc1c23` reads -4%; that for `CN(Cc1ccccn1)Cc1nc(-c2ccc(Cl)cc2)no1`, -6%.
Consider `Clc1ccc(CSc2nnc(/C=C/c3ccccc3)o2)c(Cl)c1`, for which the inhibition was -9%.
Turning to `Cc1ccc(C2=NN(C(=O)CSc3nc(N)cc(N)n3)C(c3ccco3)C2)cc1` (centres undefined), the inhibition was -27%.
For the compound `Cc1ccccc1-n1nc(SCC(=O)O)sc1=S`, the inhibition was 43% (active).
The result for `CCC(CC)C(=O)N1CCN(c2cccc(C)c2C)CC1` reads 0%; that for `CCC1(CC)NC(=O)N(Cc2nc3ccccc3s2)C1=O`, -3%.
The value for `NC(=O)C[n+]1cccc(C(N)=O)c1` was -1%.
As to `C[C@@H]1CC[C@]2(O[C@@H](CCO)C[C@H](O)[C@H]2O)O1`, the inhibition was -5%.
Consider `O=C(NC1CCCCC1)C1CCCN(S(=O)(=O)c2ccc(Br)s2)C1` (centres undefined), for which the inhibition is -6%.
The value for `c1ccc2c(c1)CSc1sccc1C2=C1CCNCC1` was -4%; that for `COc1ccccc1C1CC(=O)n2c(nc(-c3ccccc3)c2-c2ccccc2)S1` (centres undefined) was -4%; that for `Cc1ccc(S(=O)(=O)N2CCOCC2)cc1C(=O)OC1CCCCC1=O` (centres undefined) was -7%.
The value for `OCC1(CCOc2ccccc2)CCN(Cc2cn[nH]c2-c2ccccc2)CC1` was -2%; that for `CCN(CCn1cccn1)Cc1cn[nH]c1-c1ccc(OC)cc1F` was -4%.
Take `CCOCC(=O)Nc1ncc(S(=O)(=O)c2ccc([N+](=O)[O-])cc2)s1`: the inhibition was 3%.
With `Cc1cccc(-n2c(SCC(=O)Nc3cccc(S(=O)(=O)NC4=NCCCCC4)c3)nc3ccccc3c2=O)c1C`, the inhibition was -4%.
With `Cn1c(-c2sccc2OCc2cccc(C(F)(F)F)c2)n[nH]c1=S`, the inhibition was -24%.

The inhibition is the relative decrease from the control value, in per cent.
